# Data published in PubChem BioAssay AID602440 (Sanford-Burnham Center for Chemical Genomics, 2012).
# The whole screen tested about 360,000 compounds, of which about 2,300 (0.64%) were called active. No stated cut-off is given here; in the data, active means inhibition mostly above about 40% (no sharp cut-off); inactive means mostly below about 27%. For the sample, actives were picked, then their nearest neighbours and some compounds at random.
# Biological target: Sentrin-specific protease 8 (Homo sapiens) (UniProt Q96LD8)
# Sequence (Q96LD8 whole entry, looked up): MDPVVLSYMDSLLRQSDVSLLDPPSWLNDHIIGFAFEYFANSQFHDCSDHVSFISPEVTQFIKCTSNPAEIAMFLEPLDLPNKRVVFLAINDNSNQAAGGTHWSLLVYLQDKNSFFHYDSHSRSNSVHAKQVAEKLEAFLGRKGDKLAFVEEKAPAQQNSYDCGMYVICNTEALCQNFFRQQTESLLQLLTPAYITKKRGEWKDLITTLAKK
# Experiment: human SENP8 protease inhibitors, primary screen, biochemical, fluorescence, Nedd8 protein substrate, uHTS (AID 602440)
# Details: recombinant SENP8, Nedd8 substrate fluorescence; at 20 µM; active compounds read high
row,Compound,inhibition
1,CN(C)c1nc(NN)nc(Nc2ccc(F)cc2)n1,12.3% (inactive)
2,CN1/C(=c2/s/c(=C3/C(=O)N(c4ccccc4)NC3=Nc3ccccc3)n(C)c2=O)C(C)(C)c2ccccc21,54.8% (active)
3,COc1ccc(S(=O)(=O)/N=C2\C=C(NS(=O)(=O)c3ccccc3)C(=O)c3ccccc32)cc1,70% (active)
4,COC(=O)[C@]12CCCCC=C1N(Cc1ccc3c(c1)OCO3)C(=O)[C@H](CC(=O)NCc1cccs1)C2,19.5% (inactive)
5,O=C(CN(C(=O)CNC(=O)c1cccs1)c1cccc(F)c1)NC1CCCCC1,11.2% (inactive)
6,COc1ccc(CCNC(=O)CN(c2ccccc2)S(C)(=O)=O)cc1,13.5% (inactive)
7,Cc1ccc(-c2nn(-c3cccc(F)c3)cc2CNCCc2ccncc2)o1,-178% (inactive)
8,CC(C(=O)Nc1ccccc1-c1ccccc1)N1CCOCC1 (stereo unspecified),3.7% (inactive)
9,C#CCOc1ccccc1/C=C1/C(=O)ON=C1C,13.5% (inactive)
10,CN(C)C(=O)c1ccc(NC(=O)c2ccccc2-c2ccccc2)cc1,4.2% (inactive)
11,Nc1ncnc2c1ncn2[C@@H]1O[C@H](CNC(=O)[C@H](N)Cc2cccnc2)[C@@H](O)[C@H]1O,6.7% (inactive)
12,Cc1nn(Cc2ccc(Cl)cc2)c(Cl)c1/C=N/NC(=O)CNc1ccccc1F,7.1% (inactive)
13,O=C(NCc1ccco1)/C(=C/c1cccc([N+](=O)[O-])c1)NC(=O)c1ccco1,15.2% (inactive)
14,Cc1ccc(C(=O)c2ccc(N3CCN(C)CC3)c([N+](=O)[O-])c2)cc1,47.4% (active)
15,CCn1c(O)c(N=NC(=O)c2cccc(S(=O)(=O)N3CCCCC3)c2)c2ccccc21,28% (inactive)
16,CCOc1ccc(NC(=O)CCNC(=O)c2ccc(Br)cc2)cc1,0.3% (inactive)
17,Nc1ccc2nc3c(=O)[nH]c(=S)[nH]c3nc2c1,46.9% (active)
18,COc1ccc(-c2c(NC(=O)c3ccco3)oc3ccc(Cl)cc3c2=O)cc1,-71.5% (inactive)
19,Clc1ccc(C2=CSC3=Nc4cccc5cccc(c45)N23)cc1,70.7% (active)
20,COc1ccc(N2CCC(CNC(=S)Nc3c(C)cccc3C)C2)cc1 (stereo unspecified),9.9% (inactive)
21,CN(C(=O)c1cccc(NC(=O)Cc2ccc([N+](=O)[O-])cc2)c1)C1CCC1,19.5% (inactive)
22,CN1CCN(/N=C2/C(=O)Nc3ccc([N+](=O)[O-])cc32)CC1,23.5% (inactive)
23,O=C(CN(C(=O)c1nsc(Cl)c1Cl)c1cccc(F)c1)NC1CCCC1,4.4% (inactive)

row,Compound,inhibition
1,CSc1ncc(C(=O)NCCCc2ccccc2)c(C)n1,-24.7% (inactive)
2,COc1ccc2c(Cl)c(-c3nnco3)sc2c1,-37.1% (inactive)
3,Cc1ccc(S(=O)(=O)N2CCN(CC(=O)N/N=C/c3ccc(Br)s3)CC2)cc1,6% (inactive)
4,O=C(COC(=O)c1ccc2ncsc2c1)Nc1ccc(Cl)cc1,-18.6% (inactive)
5,O=[N+]([O-])c1ncc(Br)cc1Nc1ccccc1,22.6% (inactive)
6,CCCc1c(-c2ccccc2F)ncn1Cc1ccccc1OC,2.7% (inactive)
7,O=C(NCCOc1ccccc1)c1ccccc1F,5.5% (inactive)
8,COC(=O)C(C)N=Cc1ccccc1 (stereo unspecified),0.2% (inactive)
9,Cc1cccc(N(Cc2ccccc2)C(=O)c2ccccc2F)c1,10.3% (inactive)
10,CCNc1nc(N)nc(Oc2ccc(OCC)nn2)n1,6.3% (inactive)
11,CCOC(=O)c1[nH]c(C)c(C(=O)OCC(=O)N2c3ccccc3CC2C)c1C (stereo unspecified),31.3% (inactive)
12,CCC(C)CN1CCC(CO)(Cc2ccccc2Cl)CC1 (stereo unspecified),1.5% (inactive)
13,Cc1oc2c(C)c3oc(=O)c(CC(=O)N[C@@H](CC(C)C)C(=O)N[C@@H](Cc4ccccc4)C(=O)O)c(C)c3cc2c1C,-222% (inactive)
14,O=C(CN1CCN(c2ccc(O)cc2)CC1)Nc1ccc(-c2ccccc2)cc1,23.2% (inactive)
15,Cc1[nH]n(-c2ccccc2)c(=O)c1CCOC(=O)c1ccc(C(F)(F)F)cc1,15.4% (inactive)
16,O=C(COc1ccccc1)N1CCc2ccccc2C1,42.5% (active)
17,COc1ccc(NS(=O)(=O)c2cc(NC(=O)CC(=O)c3ccc([N+](=O)[O-])cc3)ccc2C)cc1,6.3% (inactive)
18,CN(CC(=O)Nc1ccc(F)cc1)C(=O)c1ccc(-c2ccc(Cl)cc2)o1,-23.1% (inactive)
19,Cn1c(C(=O)O)ccc1S(=O)(=O)N(Cc1ccccc1)Cc1ccccc1,-7% (inactive)
20,Cc1cc(F)ccc1NC(=S)NCCc1ccccc1,8% (inactive)
21,O=C(NC(=S)N1CCCCC1c1cccnc1)c1ccccc1 (stereo unspecified),46.4% (active)
22,CNC(=O)COc1ccc(S(=O)(=O)Nc2ccccc2)cc1,3.4% (inactive)
23,CCCCn1c(N)c(N(CC(C)C)C(=O)c2ccc(-n3c(C)ccc3C)cc2)c(=O)[nH]c1=O,1.8% (inactive)

row,Compound,inhibition
1,CCOCCCn1c(NN)nc2ccccc2c1=O,34% (active)
2,COc1ccc(-c2nnco2)cc1OC,41.5% (active)
3,COc1ccc(NC(=O)CSc2nncc(=O)n2N)cc1OC,8% (inactive)
4,CCOC(=O)C(CC)Sc1ncnc2c1nnn2-c1ccc(F)cc1 (stereo unspecified),40.3% (active)
5,COc1ccc([C@H]2N[C@]3(CCCN(Cc4ccco4)C3=O)[C@H]3C(=O)N(C)C(=O)[C@@H]23)cc1,-14% (inactive)
6,CCC(C)[C@H](NC(=O)N1c2ccccc2NC(=O)[C@@H]1C(C)C)C(=O)N[C@@H](Cc1ccccc1)C(=O)O (stereo partly specified),53.4% (active)
7,C=CCOc1ccc(/C=C2\SC(=S)N(CCC(=O)O)C2=O)cc1,40.8% (active)
8,COc1ccc(-c2[nH][nH]c(=O)c2NC(=O)c2ccc([N+](=O)[O-])cc2)cc1,60.2% (active)
9,Cn1c2ccc(F)cc2c2nnc(NN)nc21,49.2% (active)
10,COC(=O)c1ccccc1NC(=O)c1cncc(Br)c1,3.1% (inactive)
11,O=C(Cn1cc(-c2nnnn2-c2ccc(Cl)cc2)c(=O)c2ccccc21)c1ccccc1,26.2% (inactive)
12,O=C(CCNC(=O)c1ccc([N+](=O)[O-])cc1)NC1CCCCC1,15.8% (inactive)
13,CCc1cccc(C)c1NC(=O)COC(=O)Cc1ccsc1,-35.2% (inactive)
14,NC(=O)C1CC(=O)N(c2ccc(OCC(=O)NCc3ccccc3)cc2)C1 (stereo unspecified),5.3% (inactive)
15,CCn1cc(C(=O)NCC(=O)NC(C)(C)CO)c(=O)c2cc3c(cc21)OCO3,-75.3% (inactive)
16,COc1ccccc1C(CNC(=O)c1cccc(NS(=O)(=O)c2ccc(Br)cc2)c1)N(C)C (stereo unspecified),0.9% (inactive)
17,O=C(NCCCN1CCN(c2ccc(F)cc2)CC1)Nc1ccc([N+](=O)[O-])cc1,44.8% (active)
18,OC(c1ccccc1)C(CN1CCOCC1)c1ccccc1 (stereo unspecified),9.9% (inactive)
19,Cn1cccc1C(=O)N1CCc2ccccc2C1,-0.8% (inactive)
20,C/C(=N\NC(=O)c1ccc(C)cc1)C1C(=O)c2ccccc2C1=O,38.5% (inactive)
21,COC(=O)C1=C(C(=O)OC)[C@@H]2N(C)c3ccccc3[C@@]23C[C@@H](C(=O)OC)N(C(=O)c2ccco2)C3=N1,3.7% (inactive)
22,CCn1c(C)nc2c1C(=O)c1ccccc1C2=O,53.2% (active)
23,CCOC(=O)C(=O)Nc1nc(-c2ccccc2)c(CC)s1,16.8% (inactive)

row,Compound,inhibition
1,Cc1cc(NS(=O)(=O)c2ccccc2)no1,11.5% (inactive)
2,COc1ccccc1S(=O)(=O)c1c(C)cc(C)[nH]c1=O,-5.8% (inactive)
3,COc1ccccc1NC(=O)C1=C(C)Nc2nnnn2C1c1cccc(Br)c1 (stereo unspecified),6% (inactive)
4,CC(C)[C@H](NC(=O)N1c2ccccc2NC(=O)[C@@H]1C(C)C)C(=O)N[C@H](C(=O)O)c1ccccc1,37% (inactive)
5,CC(C)(C)c1cc(P(=O)(c2ccccc2)c2ccccc2)ccc1O,20.7% (inactive)
6,CC(=O)NC(Cc1ccc(F)cc1)C(=O)O (stereo unspecified),2% (inactive)
7,COc1ccc2c(c1)c(=Cc1ccc(N(C)C)cc1)c1cc(-c3ccccc3)[n+](C)n12,-127% (inactive)
8,CCOC(=O)C(C)n1cnc2c(nnn2-c2ccc(F)cc2)c1=O (stereo unspecified),6.3% (inactive)
9,Cc1cc(-c2ccccc2)nc(N2CCC(C(=O)NC34CC5CC(CC(C5)C3)C4)CC2)n1,-325% (inactive)
10,CN(C)c1ccc(S(=O)(=O)NCC(=O)NCC2CCCCC2)cc1[N+](=O)[O-],11.6% (inactive)
11,CCOC(=O)c1ccc2c(c1)nc(C)n2CC,17.4% (inactive)
12,COc1c(F)c(F)c(C(=O)O)c(Nc2ccccc2C)c1F,4.1% (inactive)
13,CC1CCCC(NC(=O)c2cccc(N3CCCC3=O)c2)C1C (stereo unspecified),-12.1% (inactive)
14,O=C(c1ccccc1F)N(Cc1ccccc1)Cc1ccccc1,7.7% (inactive)
15,CCCCC1=CC2=CC(=O)C(C)(OC(=O)CC)C(=O)C2=CN1CCCOC(C)C (stereo unspecified),-190% (inactive)
16,CCOC(=O)c1ccc(N2C(=O)CC(N3CCN(C(=O)c4ccccc4)CC3)C2=O)cc1 (stereo unspecified),2.8% (inactive)
17,C[C@H](NC(=O)CC[C@H]1O[C@@H](n2ccc(=O)[nH]c2=O)[C@H](O)[C@@H]1O)c1cccc2ccccc12,20.1% (inactive)
18,Cc1ccnc(N2CCN(C(=O)CSc3nc4ccccc4nc3N3CCCCC3)CC2)c1,-63.3% (inactive)
19,CC(C)CN1CCC1(C)C(=O)Nc1ccc(OC(F)F)cc1 (stereo unspecified),5.2% (inactive)
20,NC(=O)c1ccc(N2CCOCC2)nc1,10.6% (inactive)
21,COc1ccc(C(=O)c2c3ccc([N+](=O)[O-])cc3[n+]([O-])n2CCCN)cc1,48.4% (active)
22,CCOC(=O)c1c(C)[nH]c2c1-c1ccccc1C(=O)C2=O,121% (active)
